Results on seven molecules are retold here after PubChem BioAssay.

Assay [1] is described as follows: compounds binding Alexa647 anti-His antibody – biochemical, small-molecule microarray, 635 nm fluorescence, artefact control for SMM control protein annotation, primary screen (AID 1128).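 Note: score merges feature fluorescence with signal-to-noise for each printed compound spot.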 The note with it: higher = more signal.
The subject of assay [2] is Human papillomavirus type 1a E7 protein (residues 1-88). The experiment in a line: HPV1a E7 small-molecule binders, primary screen, biochemical, small-molecule microarray, residues 1-88, 635 nm (AID 1129). The note with it: small-molecule microarray binding, fluorescence 635 nm; higher = more signal.
The target in assay [3] is Focal adhesion kinase 1 (Homo sapiens) (UniProt Q05397). The experiment in a line: PTK2 protein binding on printed compound slides – biochemical, small-molecule microarray, 635/667 nm fluorescence, BSA, DTT, primary screen (AID 1130).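 Note: composite of spot emission at 667 nm and signal to noise over triplicate slides.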 As to conditions: 635 nm fluorescence, higher = more signal.
Assay [4] concerns Fibrinogen (Alexa647-labelled). The experiment in a line: Alexa647-fibrinogen binding to printed small molecules – biochemical, small-molecule microarray, 635/667 nm fluorescence, artefact control for SMM control-protein annotation, profiling panel (AID 1131).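 Note: z-score merges 667 nm fluorescence with per-spot signal-to-noise over triplicate slides.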 The note with it: fibrinogen-A647 binding fluorescence, higher = more signal.
Assay [5] deals with Follistatin (Homo sapiens) (UniProt P19883). The assay can be described thus: FST protein binding to printed compounds – biochemical, small-molecule microarray, 635/667 nm fluorescence, primary screen (AID 1132). The note with it: 635 nm fluorescence, higher = more signal.
Assay [6] concerns the target Fibroblast growth factor 2 (Homo sapiens) (UniProt P09038). The experiment in a line: basic fibroblast growth factor binding to printed compounds – biochemical, small-molecule microarray, 635/667 nm fluorescence, primary screen (AID 1133). The note with it: FGF2, fluorescence 635/667, higher = more signal.
The nature of assay [7]: JC-1 mitochondrial potential readout, lung cancer cells – cell-based, A549, JC-1 fluorescence, basal, 24 h, 100 nL, profiling panel (AID 1138).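 Note: A549 lung adenocarcinoma cells under basal conditions with no added stimulus; test concentration not given here.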 As to conditions: higher = more signal.
The subject of a further assay is Lefty1. The assay can be described thus: Lefty1 protein binding to printed compounds – biochemical, small-molecule microarray, 635/667 nm fluorescence, primary screen (AID 1139). The note with it: fluorescence 635/667, higher = more signal.
For assay [8], the system named is wheat germ agglutinin (Triticum aestivum), Alexa647-labelled. The assay can be described thus: Alexa647-WGA lectin binding to printed small molecules – biochemical, small-molecule microarray, 635/667 nm fluorescence, artefact control for SMM control-protein annotation, profiling panel (AID 1140).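 Note: score merges 667 nm feature emission with signal to noise over triplicate slides.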 As to conditions: WGA-A647 binding, 635 nm fluorescence, higher = more signal.

For assay [9], the target named is Luciferin 4-monooxygenase (Photinus pyralis) (UniProt P08659). The assay can be described thus: inhibition of purified Photinus pyralis luciferase – biochemical, luminescence, purified enzyme, 2006 set, primary screen (AID 1141).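 Note: cell-free assay with purified firefly luciferase at 100 ng per well in PBS; test concentration not given here.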 As to conditions: purified firefly luciferase, SteadyGlo luminescence, 30 min; higher = more signal, called active from +8 up or from −8 down.

Assay [10] concerns Wnt5a (protein binding on small-molecule microarray). The experiment in a line: small molecules binding Wnt5a protein – biophysical, small-molecule microarray, 635/667 nm fluorescence, primary screen (AID 1142).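 Note: fluorescence read at 667 nm with signal to noise per printed feature.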 The note with it: 635 nm fluorescence, higher = more signal.
Assay [11] is described as follows: ATP-based viability of Huh7 replicon cells – cell-based, CellTiter-Glo luminescence, basal, 48 h, cytotoxicity control for HCV replication inhibitor project, primary screen (AID 1143).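 Note: Huh7 hepatoma cells carrying a hepatitis C replication reporter with no stimulus; test concentration not given here.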 The note with it: higher = more signal, called active from +8 up or from −8 down. Background: In antiviral work, replicon cells carry a viral genome segment that copies itself.
The nature of assay [12]: Pseudomonas biofilm growth suppression – PAO1 strain, BacTiter-Glo luminescence, LB-PBS, primary screen (AID 1144). As to conditions: P. aeruginosa PAO1 biofilm, 12 h, higher = more signal.
Assay [13] is described as follows: basal CRE-LacZ reporter activity in PC12 – cell-based, unstimulated, primary screen (AID 1145). As to conditions: no forskolin, luminescence, 4.5 h, higher = more signal, called active from +8 up or from −8 down.
Assay [14] can be described thus: forskolin-driven CRE-LacZ activity in PC12 – cell-based, CRE-LacZ reporter, forskolin-stimulated, primary screen (AID 1146).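 Note: PC12 cells with 6xCRE LacZ reporter stimulated by forskolin 10 µM; beta-galactosidase reporter signal reflecting CREB driven transcription.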 As to conditions: luminescence, 4.5 h, higher = more signal, called active from +8 up or from −8 down.
Assay [15] addresses Streptavidin (Streptomyces avidinii) (UniProt P22629). The experiment in a line: compounds binding control protein streptavidin – biophysical, small-molecule microarray, 635/667 nm fluorescence, artefact control for SMM compound annotation, primary screen (AID 1147).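 Note: signal reflects streptavidin binding to arrayed compounds as a control protein.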 The note with it: higher = more signal.
Assay [16] in a line: probe aInhba binding on compound microarray – biochemical, small-molecule microarray, 635/667 nm fluorescence, primary screen (AID 1148).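 Note: score merges 667nm spot fluorescence with signal-to-noise for antibody binding to printed compounds.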 As to conditions: higher = more signal.
Assay [17] has as its target Torsin-1A (Homo sapiens) (UniProt O14656). The experiment in a line: TOR1A wild-type binding on microarray – cell lysate, small-molecule microarray, lysate, 635/667 nm, primary screen (AID 1149). The note with it: COS7 hTOR1A-WT lysate, 635 nm fluorescence, higher = more signal.
Assay [18] shares this target. The assay can be described thus: torsin A mutant lysate binding on microarrays – cell lysate, small-molecule microarray, COS7 lysate, 635/667 nm fluorescence, primary screen (AID 1150).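 Note: score pools 667 nm emission and signal to noise measuring lysate protein binding.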 As to conditions: COS7 hTOR1A mutant lysate, 635 nm fluorescence, higher = more signal.
For assay [19], the system named is Sonic hedgehog protein (Shh). The assay can be described thus: Sonic hedgehog microarray binding compounds – biochemical, small-molecule microarray, 635/667 nm fluorescence, primary screen (AID 1151).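 Note: Shh protein binding to compounds spotted on small-molecule microarray slides; score combines spot fluorescence intensity with signal-to-noise across triplicate slides.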 As to conditions: 635 nm fluorescence, higher = more signal.

Active and inactive are the calls of the source. Unless noted, the rule behind the calls is not given here.

Chain of Focal adhesion kinase 1 (Homo sapiens) (Q05397 whole entry, looked up): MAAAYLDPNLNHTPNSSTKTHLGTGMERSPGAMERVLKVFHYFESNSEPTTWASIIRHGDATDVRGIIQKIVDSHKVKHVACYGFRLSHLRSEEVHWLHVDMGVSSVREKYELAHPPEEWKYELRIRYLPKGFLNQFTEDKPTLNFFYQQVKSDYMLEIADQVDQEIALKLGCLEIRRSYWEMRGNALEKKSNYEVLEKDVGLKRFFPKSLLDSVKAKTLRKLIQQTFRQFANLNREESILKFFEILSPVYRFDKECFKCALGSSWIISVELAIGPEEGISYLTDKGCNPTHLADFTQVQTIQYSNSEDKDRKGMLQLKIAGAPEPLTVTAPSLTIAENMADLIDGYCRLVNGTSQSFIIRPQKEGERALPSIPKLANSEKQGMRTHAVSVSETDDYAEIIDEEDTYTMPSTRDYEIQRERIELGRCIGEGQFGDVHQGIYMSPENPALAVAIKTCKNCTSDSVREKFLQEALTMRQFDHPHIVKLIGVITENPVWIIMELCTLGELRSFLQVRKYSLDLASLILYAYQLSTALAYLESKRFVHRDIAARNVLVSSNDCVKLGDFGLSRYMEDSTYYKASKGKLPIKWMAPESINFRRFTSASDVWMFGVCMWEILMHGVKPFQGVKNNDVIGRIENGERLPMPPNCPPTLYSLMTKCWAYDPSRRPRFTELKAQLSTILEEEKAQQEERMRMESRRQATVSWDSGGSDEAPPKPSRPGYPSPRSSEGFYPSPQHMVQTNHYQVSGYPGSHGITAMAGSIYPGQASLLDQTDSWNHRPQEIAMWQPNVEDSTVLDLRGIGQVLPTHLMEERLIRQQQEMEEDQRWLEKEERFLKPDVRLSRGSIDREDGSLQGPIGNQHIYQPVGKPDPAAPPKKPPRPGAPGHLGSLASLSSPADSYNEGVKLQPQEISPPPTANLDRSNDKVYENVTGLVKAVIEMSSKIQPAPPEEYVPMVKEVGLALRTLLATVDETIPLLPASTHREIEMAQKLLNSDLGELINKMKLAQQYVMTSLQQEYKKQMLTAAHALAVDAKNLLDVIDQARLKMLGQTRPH
Chain of Streptavidin (Streptomyces avidinii) (P22629 whole entry, looked up): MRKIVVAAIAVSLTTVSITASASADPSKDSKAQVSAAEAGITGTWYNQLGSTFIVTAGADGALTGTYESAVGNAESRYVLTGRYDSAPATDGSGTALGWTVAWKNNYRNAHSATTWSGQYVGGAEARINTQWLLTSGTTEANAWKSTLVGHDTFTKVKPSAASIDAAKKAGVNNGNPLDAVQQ
Chain of Follistatin (Homo sapiens) (P19883 whole entry, looked up): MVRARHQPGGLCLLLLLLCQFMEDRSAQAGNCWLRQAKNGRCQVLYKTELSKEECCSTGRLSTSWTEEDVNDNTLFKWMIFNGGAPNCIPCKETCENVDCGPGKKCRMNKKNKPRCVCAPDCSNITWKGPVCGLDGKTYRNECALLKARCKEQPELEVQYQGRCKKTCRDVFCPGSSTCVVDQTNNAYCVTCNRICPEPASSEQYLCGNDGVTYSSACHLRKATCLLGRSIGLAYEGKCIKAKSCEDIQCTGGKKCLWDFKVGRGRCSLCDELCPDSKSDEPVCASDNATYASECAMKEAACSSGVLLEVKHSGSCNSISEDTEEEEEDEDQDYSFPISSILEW
Chain of Fibroblast growth factor 2 (Homo sapiens) (P09038 whole entry, looked up): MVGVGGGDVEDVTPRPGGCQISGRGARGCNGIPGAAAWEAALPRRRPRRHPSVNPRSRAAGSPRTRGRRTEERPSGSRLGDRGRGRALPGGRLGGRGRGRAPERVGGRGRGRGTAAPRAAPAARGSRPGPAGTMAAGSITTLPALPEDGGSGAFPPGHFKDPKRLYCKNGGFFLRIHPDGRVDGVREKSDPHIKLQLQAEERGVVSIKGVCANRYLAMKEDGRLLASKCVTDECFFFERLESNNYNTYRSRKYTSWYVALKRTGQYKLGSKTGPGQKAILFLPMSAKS
Chain of Torsin-1A (Homo sapiens) (O14656 whole entry, looked up): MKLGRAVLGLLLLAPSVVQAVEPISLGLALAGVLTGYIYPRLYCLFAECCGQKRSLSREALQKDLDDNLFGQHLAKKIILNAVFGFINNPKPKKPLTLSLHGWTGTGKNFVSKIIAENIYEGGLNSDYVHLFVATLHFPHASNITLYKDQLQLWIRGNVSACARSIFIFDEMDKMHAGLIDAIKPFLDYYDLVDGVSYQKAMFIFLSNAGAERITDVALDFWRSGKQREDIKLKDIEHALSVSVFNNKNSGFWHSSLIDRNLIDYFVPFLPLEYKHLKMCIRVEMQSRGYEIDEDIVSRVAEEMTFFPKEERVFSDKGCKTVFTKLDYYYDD
Chain of Luciferin 4-monooxygenase (Photinus pyralis) (P08659 whole entry, looked up): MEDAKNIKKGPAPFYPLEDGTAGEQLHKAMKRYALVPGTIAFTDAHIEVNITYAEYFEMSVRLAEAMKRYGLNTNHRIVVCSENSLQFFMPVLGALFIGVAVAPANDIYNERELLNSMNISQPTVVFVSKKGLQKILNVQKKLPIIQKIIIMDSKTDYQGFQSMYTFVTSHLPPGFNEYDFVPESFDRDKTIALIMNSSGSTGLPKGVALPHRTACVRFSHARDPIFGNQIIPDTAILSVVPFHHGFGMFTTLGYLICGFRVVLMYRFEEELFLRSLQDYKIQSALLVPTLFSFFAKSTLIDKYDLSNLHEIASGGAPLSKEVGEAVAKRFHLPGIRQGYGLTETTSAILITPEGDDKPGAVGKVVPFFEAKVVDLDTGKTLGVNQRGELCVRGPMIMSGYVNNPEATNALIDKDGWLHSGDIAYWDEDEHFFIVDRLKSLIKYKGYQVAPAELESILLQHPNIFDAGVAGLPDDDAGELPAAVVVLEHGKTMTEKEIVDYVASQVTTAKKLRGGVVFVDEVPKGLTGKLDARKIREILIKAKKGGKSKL

For the molecule `CCOC(=O)C[C@H]1[C@H](OC(=O)c2cc3ccccc3oc2=O)[C@@H](NC(=O)C2CCCCC2)c2cc(OCCCO)ccc2N1C(=O)c1ccccc1`, the composite z-score in assay [1] turned out to be 0.127; in [2], 0.942; in [3], 0.711; in [4], 0.799; in assay [5], 0.786; in assay [6], 1.48. The composite z-score is 0.558 in the assay on Lefty1; 0.667 in [8]; -0.0359 in assay [10]; 0.191 in [15]; -0.0245 in [16]; 0.046 in the assay with Torsin-1A (Homo sapiens) [17]. Also, the composite z-score amounted to 0.159 in the assay with Torsin-1A (Homo sapiens) [18] and 0.705 in [19]. Moreover, the z-score was -0.353 in [7]; -0.196 (inactive) in assay [9]; -3.06 (inactive) in assay [11]; 0.838 (inactive) in assay [12]; 11 (active) in [13]; -1.65 (inactive) in assay [14].

`CCOC(=O)C[C@H]1[C@H](OC(=O)Cc2ccc3c(c2)OCO3)[C@@H](NC(=O)c2ccc3ccccc3c2)c2cc(OCCCO)ccc2N1C(=O)c1ccccc1`: the composite z-score in assay [1] worked out at 0.638; in assay [2], 0.878; in assay [3], 0.675; in assay [4], 0.823; in [5] it was 0.375; in assay [6] it was 0.111. The composite z-score amounted to 0.593 in the assay with Lefty1; 0.271 in [8]; 0.0819 in assay [10]; 0.397 in [15]; 0.0184 in [16]; 0.0289 in the assay with Torsin-1A (Homo sapiens) [17]. For the same molecule, the composite z-score is 0.458 with Torsin-1A (Homo sapiens) [18] and 0.601 in assay [19]. The z-score was 1.84 in assay [7]; -1.05 (inactive) in [9]; -0.23 (inactive) in assay [11]; -0.784 (inactive) in assay [12]; 4.07 (inactive) in [13]; 0.005 (inactive) in assay [14].

Consider `COc1ccc(NN2C(C(O)c3ccc([N+](=O)[O-])cc3)C=CC3C(=O)N(C4CCCCC4)C(=O)C32)cc1` (stereo not given), for which the composite z-score in [1] was 0.525; in assay [2], 0.918; in [3], 0.201; in assay [4], 0.93; in [5], 0.737; in assay [6], -0.532. The composite z-score was 0.0274 in the assay with Lefty1; 1.13 in assay [8]; -0.0777 in assay [10]; 1.99 in assay [15]; 0.199 in assay [16]; -0.233 with Torsin-1A (Homo sapiens) [17]. The composite z-score in the assay with Torsin-1A (Homo sapiens) [18] is 0.382; in [19] it was -0.49. Besides, the z-score in assay [7] is 0.732; in assay [9] it was 0.939 (inactive); in [11], -0.416 (inactive); in [12] it was -1.05 (inactive); in assay [13] it was -0.667 (inactive); in assay [14], -0.441 (inactive).

On to `COc1ccc(C(=O)Nc2ccc(CN3C(=O)[C@@]4(O[C@@H](CCO)[C@H]([Si](C)(C)c5ccc(OC)cc5)[C@H]4C)c4ccccc43)cc2)cc1`, for which the composite z-score in assay [1] was 1.42; in assay [2], 0.97; in [3] it was -0.0228; in assay [4] it was 0.673; in [5] it was 1.37; in assay [6], 1.55. Moreover, the composite z-score is 1.45 with Lefty1; 0.559 in assay [8]; 0.146 in assay [10]; 0.225 in [15]; -0.201 in [16]; 1.05 in the assay with Torsin-1A (Homo sapiens) [17]. For the same molecule, the results for the composite z-score (with Torsin-1A (Homo sapiens) [18]; in [19]) were 0.471 and 1.96, respectively. Further, the z-score in assay [7] is -1.49; in assay [9], -0.555 (inactive); in assay [11], -8.02 (active); in [12], 0.422 (inactive); in [13], 3.11 (inactive); in assay [14], -1.27 (inactive).

As for `C=CCOC(=O)[C@H]1[C@@H]2C(=O)O[C@@H](c3ccccc3)[C@@H](c3ccccc3)N2[C@@H](c2ccc(OCCOC(=O)[C@@H]3C[C@@H]4C(=O)N5CCC[C@H]5C(=O)N4[C@@H]3c3cccc(OCCO)c3)cc2)[C@]12C(=O)Nc1ccccc12`, the composite z-score in [1] was determined as 2.53; in assay [2], 1.19; in [3] it was 0.701; in [4] it was 0.686; in [5], 1.3; in assay [6], 1.51. Also, the composite z-score is 1.14 in the assay with Lefty1; 0.847 in assay [8]; 0.537 in [10]; -0.274 in [15]; 0.325 in assay [16]; 0.459 with Torsin-1A (Homo sapiens) [17]. Moreover, the figures for the composite z-score (in the assay with Torsin-1A (Homo sapiens) [18]; in assay [19]) were 0.767 and 1.56, respectively. The z-score was -1.5 in [7]; -0.187 (inactive) in assay [9]; 0.0308 (inactive) in [11]; -0.0247 (inactive) in assay [12]; -0.675 (inactive) in [13]; 0.0527 (inactive) in assay [14].

Regarding `O=C1c2ccccc2[C@@]2(Cc3ccccc3N(CC(F)(F)F)C2=O)[C@H](c2ccc(CO)cc2)N1Cc1ccccc1Cl`, the composite z-score in assay [1] was 0.181; in assay [2] it was -0.265; in assay [3] it was -0.121; in assay [4] it was -0.134; in assay [5], 1.12; in assay [6], 0.652. Also, the composite z-score was 0.667 in the assay with Lefty1; -0.518 in [8]; 0.125 in assay [10]; 0.0272 in assay [15]; -0.0256 in [16]; 0.0329 with Torsin-1A (Homo sapiens) [17]. Further, the composite z-score worked out at 0.293 with Torsin-1A (Homo sapiens) [18] and 1.42 in assay [19]. The z-score in [7] is -0.000595; in [9] it was -0.496 (inactive); in assay [11], 0.289 (inactive); in assay [12], -0.165 (inactive); in assay [13], -0.141 (inactive); in [14], -1.11 (inactive).

In the case of `O=C1OCCC=C[C@H]2OC34C=CCN(CCN5CCOCC5)C(=O)[C@H]3N(CCCCCCO)C(=O)[C@@H]4C12` (stereo not given in full), the composite z-score in assay [1] was 0.626; in assay [2], -0.525; in assay [3], 0.604; in assay [4], -1; in assay [5] it was -0.061; in [6], -0.486. The composite z-score in the assay on Lefty1 is 0.0839; in assay [8], -0.255; in assay [10], -0.0312; in assay [15], -0.393; in assay [16], -0.179; with Torsin-1A (Homo sapiens) [17], 0.811. The composite z-score was -0.839 with Torsin-1A (Homo sapiens) [18] and 0.65 in assay [19]. For the same molecule, the z-score in assay [7] was 0.884; in [9], -0.892 (inactive); in assay [11], 0.18 (inactive); in assay [12], -0.134 (inactive); in [13], 1.55 (inactive); in [14], 0.0231 (inactive).
